Screening data (PubChem)
MEKK3 PB1 HTS – MEKK3-MEK5 PB1 interaction, increase or decrease; Q99759; bead-based flow cytometry, Alexa488-MEK5 binding to MEKK3; actives lie on both sides; 0 = blocked by unlabeled MEK5, 100 = vehicle; binding response (% of control), % at 10 µM; 1.4% of 290,000 active; AID 1529;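 active = binding response more than 3 SD above or below the average of its plate-row segment, actives on both sides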;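 note: Alexa488 bead fluorescence after subtracting the streptavidin-only scavenger bead signal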
Target sequence (Q99759 whole entry, looked up): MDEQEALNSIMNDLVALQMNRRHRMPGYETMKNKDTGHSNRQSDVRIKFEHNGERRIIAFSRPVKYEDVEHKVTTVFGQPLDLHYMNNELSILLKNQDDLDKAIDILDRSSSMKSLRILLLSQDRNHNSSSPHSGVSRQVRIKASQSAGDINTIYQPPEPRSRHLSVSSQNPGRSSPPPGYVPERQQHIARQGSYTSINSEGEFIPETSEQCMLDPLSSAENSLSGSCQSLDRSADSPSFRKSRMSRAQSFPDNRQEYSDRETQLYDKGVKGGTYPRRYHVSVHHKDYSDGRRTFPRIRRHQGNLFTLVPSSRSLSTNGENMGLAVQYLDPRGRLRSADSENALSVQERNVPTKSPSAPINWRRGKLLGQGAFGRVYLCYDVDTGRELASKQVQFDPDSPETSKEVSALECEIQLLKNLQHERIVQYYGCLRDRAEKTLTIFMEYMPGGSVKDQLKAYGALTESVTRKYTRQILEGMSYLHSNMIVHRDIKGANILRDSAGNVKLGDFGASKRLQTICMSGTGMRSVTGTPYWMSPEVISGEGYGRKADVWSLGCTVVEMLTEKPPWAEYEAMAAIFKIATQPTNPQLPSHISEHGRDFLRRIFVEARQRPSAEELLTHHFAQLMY
MEKK2 mut-MEK5 – signal of MEK5 binding to mutant human MEKK2 PB1 domain; bead flow cytometry, Alexa488-MEK5 binding to MEKK2 mutant; percent response, % at 10 µM; 0.35% of 290,000 active; in the data active = percent response above about 24%, passing the limit was not always enough
MEKK2wt PB1 HTS – raises or lowers MEK5 binding to wildtype human MEKK2 PB1 domain; binding response (% of control), % at 10 µM; 1.1% of 290,000 active; bead flow cytometry, Alexa488-MEK5 binding to MEKK2 WT; actives lie on both sides; AID 1531; Q9Y2U5; in the data active = binding response below about 67% or above about 130%
GRK2 aptamer HTS – human GRK2 inhibition via aptamer displacement | bead flow cytometry, FAM-aptamer displacement from GRK2 | inhibition of aptamer binding, % at 10 µM | 0.59% of 330,000 active | AID 488847;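 active = inhibition of aptamer binding above 40%, roughly 3 SD of noise, on plates passing a quality check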;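 note: median bead fluorescence of bound FAM aptamer so fluorescent compounds give negative values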
MEKK2wt confirm – raises or lowers MEK5 binding to wildtype human MEKK2, retest; shares compounds with MEKK3 PB1 HTS; AID 1892; binding response (% of control), % at 10 µM; 2.4% of 5,900 active; bead flow cytometry, Alexa488-MEK5 binding to MEKK2 WT; actives lie on both sides; in the data active = binding response below about 16% or above about 210%; inactive = in between
MEKK2mut-MEK5 – signal of MEK5 binding to mutant human MEKK2, retest | bead flow cytometry, Alexa488-MEK5 binding to MEKK2 mutant | AID 1893 | 2% of 5,900 active | percent response, % at 10 µM | shares compounds with MEKK3 PB1 HTS; in the data active = percent response mostly above about 71%, no sharp cut-off; inactive = mostly below about 38%;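 note: higher means compound restores mutant binding toward wildtype level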
MEKK3 confirm – MEKK3-MEK5 PB1 inhibition, single concentration confirmation; shares compounds with MEKK3 PB1 HTS; bead flow cytometry, Alexa488-MEK5 binding to MEKK3; stronger effect = lower value; binding response (% of control), % at 10 µM; 1.8% of 5,900 active; AID 1894;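 active = binding response below 72% of control, or above a set upper limit, though filed actives all read lower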;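 note: 100% = DMSO only wells and 0% = binding blocked by excess unlabeled MEK5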
Active calls of the source: *; / = not tested or not shown; [ ] = remark or other dose. Hits are enriched below; roughly 2.5% of the tested compounds scored in any of these assays.

SMILES	MEKK3 PB1 HTS	MEKK2 mut-MEK5	MEKK2wt PB1 HTS	GRK2 aptamer HTS	MEKK2wt confirm	MEKK2mut-MEK5	MEKK3 confirm
CCC(C)N1CNc2c(c(=O)[nH]c(=S)n2-c2cccc(C)c2)C1 (stereo not given)	99.0	-2.0	99.0	3.0	/	/	/
FC(F)(F)c1nnc2ccc(Sc3ccccn3)nn12	1.0*[inhibitor]	-28.0	/	0.0	95.0	-8.0	95.0
CCc1ccc2nc(N(CCCN(C)C)C(=O)c3ccc(S(=O)(=O)N4CCCc5ccccc54)cc3)sc2c1	97.0	32.0*	188.0*	0.0	203.0	52.0	107.0
CC1(OC(=O)CCc2ccccc2)C(=O)C=C2C=C(c3ccc(C#N)cc3)N(CC3CC3)C=C2C1=O (stereo not given)	95.0	6.0	92.0	0.0	/	/	/
Cc1ccc(OCCN2CCN(CC(O)Cn3c4ccccc4c4ccccc43)CC2)cc1 (stereo not given)	106.0	59.0*	239.0*	0.0	142.0	26.0	106.0
COC(=O)c1cc(CSc2nc3ccccc3[nH]2)oc1C	97.0	-3.0	97.0	3.0	/	/	/
CN(CC(=O)Nc1ccc(Cl)c(Cl)c1)C(=O)CNC(=O)C1CCCCC1	/	/	/	4.0	/	/	/
Nc1ccc(N2CCCCC2)c(Cl)c1	98.0	-2.0	98.0	0.0	/	/	/
CCCN(Cc1cc2cc(C)ccc2[nH]c1=O)S(C)(=O)=O	128.0*	5.0	120.0	2.0	101.0	3.0	103.0
CCOc1cccc2sc(N(CCCN(C)C)C(=O)Cc3ccccc3)nc12	128.0	75.0*	180.0*	0.0	133.0	31.0	113.0
CCCCN(C)C(=O)c1nc2ccccn2c1CN1CCN(C(=O)c2cccs2)CC1	103.0	-2.0	101.0	0.0	/	/	/
CCN1C(=O)c2cccc3c(S(=O)(=O)Nc4ncccc4C)ccc1c23	82.0*[inhibitor]	-10.0	85.0	7.0	105.0	3.0	105.0
CC(C)(C)NC(=O)NC(=O)COC(=O)COc1ccc(Cl)cc1Cl	75.0*[inhibitor]	-3.0	93.0	1.0	103.0	5.0	107.0
Cc1ccc(-n2cc(CN3CCNC(=O)CC3)c(-c3cccc(C)c3)n2)cc1	98.0	-5.0	90.0	2.0	/	/	/
CCN(CC)CCC(c1ccc(N(C)C)cc1)c1c(O)cc(OC)cc1OC (stereo not given)	118.0	4.0	138.0*	0.0	92.0	-8.0	98.0
O=C(Nc1ccccn1)c1cc2cc([N+](=O)[O-])ccc2s1	106.0	79.0*	103.0	0.0	105.0	8.0	106.0
CCN(CC)S(=O)(=O)c1cccc(NC(=O)C2CC(=O)N(c3ccc4c(c3)OCCO4)C2)c1 (stereo not given)	/	/	/	1.0	/	/	/
CC1(C(=O)NCc2ccccn2)C=CCN1C(=O)c1ccccc1 (stereo not given)	50.0*[inhibitor]	1.0	65.0	3.0	114.0	12.0	110.0
CCCNC(=O)Cn1c(=O)/c(=C\c2ccc(-c3ccc([N+](=O)[O-])cc3)o2)s/c1=C\C(=O)C(C)(C)C	90.0	132.0*	/	0.0	79.0	-25.0	93.0
O=C(NCCCN1CCOCC1)c1ccc2c(=O)n(Cc3ccc(Cl)cc3)c(=S)[nH]c2c1	103.0	9.0	121.0	1.0	/	/	/
CNC(=S)N(CCc1c(C)[nH]c2ccc(Cl)cc12)Cc1cccnc1	105.0	11.0	108.0	3.0	/	/	/
CC(C)(C)c1ccc(C(=O)NNC(=O)CCC(=O)Nc2ccccc2)cc1	102.0	6.0	105.0	0.0	/	/	/
CCN1C(=O)[C@H]2[C@@H](c3ccc(C)cc3)N3C(=O)N(c4cccc(Br)c4)C(=O)[C@@]3(CC(C)C)[C@H]2C1=O	/	/	/	0.0	/	/	/
COC(=O)C(C)N(C#N)c1nc(C)cc(C)n1 (stereo not given)	131.0*	7.0	117.0	3.0	107.0	6.0	104.0
COc1ccc(-c2nc(CS(=O)(=O)CC(=O)NCc3ccc4c(c3)OCO4)c(C)o2)cc1	99.0	-1.0	99.0	0.0	/	/	/
SMILES	MEKK3 PB1 HTS	MEKK2 mut-MEK5	MEKK2wt PB1 HTS	GRK2 aptamer HTS	MEKK2wt confirm	MEKK2mut-MEK5	MEKK3 confirm
CC(C(=O)c1ccc(-c2ccccc2)cc1)[n+]1cccc(NC(=O)c2ccccc2)c1 (stereo not given)	108.0	62.0*	224.0*	0.0	195.0	51.0	106.0
CCCSC(=O)N(CC)CC(=O)Nc1c(CC)cccc1CC	96.0	1.0	100.0	0.0	/	/	/
Cc1ccnc(NC(=O)c2ccc3[nH]c(=O)c(=O)[nH]c3c2)c1	102.0	-1.0	103.0	0.0	/	/	/
CCc1ccc(NC(=O)Cc2cn(C)c3ccccc23)cc1	104.0	0.0	106.0	1.0	/	/	/
CC(C)CCNc1ncnc2c1nnn2Cc1ccccc1	103.0	3.0	106.0	2.0	/	/	/
COc1ccc(OCC(O)CN2CCC(CN3C(=O)c4cccc5cccc(c45)C3=O)CC2)cc1 (stereo not given)	/	/	/	2.0	/	/	/
COc1ccccc1NC(=O)c1ccc(SCC(=O)NCc2ccccc2Cl)c([N+](=O)[O-])c1	133.0*	0.0	103.0	3.0	95.0	0.0	103.0
CNC(=O)C1(C)C=CCN1C(=O)c1ccccc1 (stereo not given)	111.0	5.0	97.0	0.0	/	/	/
CNc1ccccc1C(=O)OCC(=O)N(CCOC)c1c(N)n(CC(C)C)c(=O)[nH]c1=O	/	/	/	6.0	/	/	/
O=c1[nH]n2c(=O)c3c([nH]c2c1N=Nc1cccc(Cl)c1)CCCC3	48.0*[inhibitor]	4.0	58.0	0.0	106.0	7.0	104.0
CC(NC(=O)COC(=O)c1ccc2c(c1)S(=O)(=O)N=C1CCCCCN12)C12CC3CC(CC(C3)C1)C2 (stereo not given)	105.0	19.0	109.0	2.0	/	/	/
CCOC(=O)C1=C(COC(=O)c2ccc3ccccc3c2O)NC(=O)NC1C (stereo not given)	/	/	/	0.0	/	/	/
O=C(CN1CCOCC1)Nc1nc(-c2ccc3c(c2)CCN3S(=O)(=O)c2ccccc2)cs1	2.0*[inhibitor]	-26.0	3.0*[inhibitor]	0.0	99.0	-9.0	101.0
O=C1N=c2ccccc2=C1c1[nH]c(=S)[nH]c1O	66.0*[inhibitor]	2.0	106.0	0.0	110.0	9.0	103.0
O=C1c2ccccc2S(=O)(=O)c2cc(N3CCOCC3)ccc21	82.0*[inhibitor]	-5.0	88.0	2.0	98.0	-7.0	99.0
COc1cc(C2Nc3ccccc3NC3=C2C(=O)CC(C)(C)C3)cc(OC)c1OC (stereo not given)	108.0	24.0*	108.0	0.0	103.0	-5.0	100.0
COc1ccc2c(c1)nc(SCC(C)O)n2C (stereo not given)	132.0*	4.0	108.0	0.0	102.0	11.0	105.0
COC(=O)CCC(=O)OC1(C)C(=O)C2=CN(CCN3CCOCC3)C(c3ccc(OC)cc3)=CC2=C(Br)C1=O (stereo not given)	127.0	4.0	149.0*	3.0	100.0	0.0	100.0
CC1NC(=O)NC1CCCCCC(=O)NCCc1ccccc1 (stereo not given)	1.0*[inhibitor]	-21.0	-2.0*[inhibitor]	1.0	111.0	3.0	104.0
OC(COC(c1ccc(Cl)cc1)c1ccc(Cl)cc1)CN1CCN(c2ccccn2)CC1 (stereo not given)	107.0	9.0	120.0	0.0	/	/	/
